High-throughput results as filed in PubChem BioAssay.
Shown are actives, neighbours in structure and some others; about 0.98% of the full set was active somewhere.
Rv3671c inh: Rv3671c serine protease inhibitors, primary screen, biochemical, fluorescence polarization, M. tuberculosis H37Rv; inhibition, % at 5.96 µM; P9WHR9; actives 0.048% (n = 320,000); AID 2606, 2010; in the data active means inhibition above about 38%;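 further: extracellular domain of Rv3671c used as enzyme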
Target sequence (P9WHR9 whole entry, looked up, the tested form may be a part): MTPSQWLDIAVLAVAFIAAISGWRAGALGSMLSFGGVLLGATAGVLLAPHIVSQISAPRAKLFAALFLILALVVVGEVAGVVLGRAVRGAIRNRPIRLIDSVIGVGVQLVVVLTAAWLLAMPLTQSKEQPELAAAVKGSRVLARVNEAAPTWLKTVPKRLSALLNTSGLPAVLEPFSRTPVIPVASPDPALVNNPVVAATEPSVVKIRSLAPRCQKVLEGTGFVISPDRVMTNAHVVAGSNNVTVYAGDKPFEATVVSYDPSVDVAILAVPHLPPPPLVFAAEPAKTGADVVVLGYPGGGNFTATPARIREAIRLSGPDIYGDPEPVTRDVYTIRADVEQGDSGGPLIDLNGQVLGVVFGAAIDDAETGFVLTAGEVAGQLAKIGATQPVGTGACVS
Y pestis TopoI: Yersinia pestis topoisomerase I inhibitors, primary screen, biochemical, cleavage product accumulation, plate reader, single point | Y. pestis Topo-I cleavage product accumulation | activity, % at 10 µM | actives 0.064% (n = 360,000); in the data active means activity above about 50%, passing the limit was not always enough; inconclusive means no clear call, values can overlap the other calls
Mtb bLac sens: beta-lactam sensitization of Mtb H37Rv, H37Rv. M. tuberculosis H37Rv growth with meropenem, percent inhibition. inhibition, % at 25 µM. actives 0.27% (n = 330,000); call rule not given here;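 further: growth measured after seven days incubation then overnight dye step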
UGM FP inh: M. tuberculosis UGM enzyme inhibitors, primary screen, biochemical, fluorescence polarization, single point. UDP-galactopyranose mutase (Mycobacterium tuberculosis (strain ATCC 25618 / H37Rv)), …. purified UGM, fluorescence polarization probe displacement. AID 504406, 2011. inhibition, % at 10 µM. actives 0.06% (n = 320,000); in the data active means inhibition above about 10%, passing the limit was not always enough; inconclusive means no clear call, values can overlap the other calls
FadD28 FP inh: inhibitors of FadD28 bisubstrate probe binding, primary screen, biochemical, fluorescence polarization, single point | Mycobacterium tuberculosis FadD28 fatty-acid-AMP ligase | inhibition, % at 12.5 µM | actives 0.22% (n = 360,000) | AID 588549, 2011; in the data active means inhibition above about 8.5%, passing the limit was not always enough; inconclusive means no clear call, values can overlap the other calls
PfHsp40 rescue: rescue of yeast from PfHsp40 toxicity, primary screen, S. cerevisiae, ATP luminescence; actives 0.68% (n = 340,000); S. cerevisiae expressing PfHsp40, growth rescue; growth rescue, % at 12.5 µM; AID 504582, 2011; in the data active means growth rescue above about 28%, passing the limit was not always enough; inconclusive means no clear call, values can overlap the other calls;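 further: yeast W303a lacking pdr1 and pdr3 grown in galactose medium; growth measured after three days at 30 °C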
Large screens that a line does not name were inactive.

COCCCn1c(C(=O)NCCN2CCOCC2)cc2c(=O)n3ccccc3nc21	PfHsp40 rescue 44.4
S=C(NCCc1ccc(Cl)cc1)Nc1ccc(Cl)cc1Cl	PfHsp40 rescue 70
O=C1c2cc(CO)cc(O)c2C(=O)c2c(O[C@@H]3OC(CO)[C@@H](O)[C@@H](O)[C@@H]3O)cccc21 (some centres not stated)	none
O=C(Nc1cccc(C(F)(F)F)c1)c1csc([C@@H]2O[C@H](CO)[C@@H](O)[C@H]2O)n1	none (no result: Rv3671c inh, Mtb bLac sens, UGM FP inh, PfHsp40 rescue)
COc1cc(N2CCCC2)c(OC)cc1/C=C(/C#N)c1ccc(F)cc1	none
O=[N+]([O-])c1cccnc1S(=O)(=O)c1ccccc1	PfHsp40 rescue 104
O=C(O)CCCC(=O)N1CCN(c2nc(-c3ccccc3Cl)c3cc(Br)ccc3n2)CC1	PfHsp40 rescue 47
CN(CCC#N)C(=O)COC(=O)C1c2ccccc2Oc2ccccc21	none
N/C(=N\OC(=O)c1ccc2ccccc2c1)c1ccccn1	none
O=C(/C=C/c1ccc(O)c(O)c1)c1ccccc1O	none
COc1ccc(O)c(/C=N/NC(=S)Nc2cccc(S(=O)(=O)N(C)C)c2)c1	FadD28 FP inh 18
N#CC(C#N)=C1C=CC=CN1/C(=C\c1ccco1)C(=O)c1ccc(-c2ccccc2)cc1	PfHsp40 rescue 56
Nc1ccc2nonc2c1[N+](=O)[O-]	UGM FP inh 23.1
Cc1cccnc1NC(=S)NCCc1ccccc1	PfHsp40 rescue 60
COc1cccc(C(C)(O)c2nc(-c3cccc(NC(C)=O)c3)cs2)c1 (configuration not stated)	none (no result: Rv3671c inh, Mtb bLac sens, UGM FP inh, PfHsp40 rescue)
CC1(C(=O)Nc2ccc3nc[nH]c3c2)CCN1C(=O)c1ccccc1CCc1ccccc1 (configuration not stated)	none (no result: Rv3671c inh, Mtb bLac sens, UGM FP inh, PfHsp40 rescue)
Nc1ncnc2c1ncn2[C@@H]1O[C@H](C(=O)N2CCC[C@@H]2C(=O)OCc2ccccc2)[C@@H](O)[C@H]1O	none (no result: Rv3671c inh, Y pestis TopoI, Mtb bLac sens, UGM FP inh, PfHsp40 rescue)
O=C(/C=C/c1c(F)cccc1Cl)c1ccc(O)cc1	PfHsp40 rescue 37
NC(=Nc1nc(-c2ccccn2)cc2ccccc12)c1ccccn1	PfHsp40 rescue 163.3 (no result: Rv3671c inh, Mtb bLac sens, UGM FP inh)
Cc1cccc(C(O)c2ncc(-c3ccc(Cl)cc3)[nH]2)c1C (configuration not stated)	none (no result: Rv3671c inh, Mtb bLac sens, UGM FP inh, PfHsp40 rescue)
CC1=NN(c2ccc([N+](=O)[O-])cc2)C(=O)/C1=C\N(C)C	none
Cc1[nH]c2ccccc2c1CC#N	none
O=S(=O)(NCCSCc1ccc(Cl)c(Cl)c1)c1ccc2c(c1)OCCO2	PfHsp40 rescue 42.0
CCNC(=S)Nc1ccc(C)c(S(=O)(=O)Nc2ccccc2OC)c1	PfHsp40 rescue 105.9
COc1ccc(-c2cc3ncc(C(C)=O)c(C)n3n2)cc1	PfHsp40 rescue 53.1
O=C(CN1CCN(c2ccccn2)CC1)Nc1ccccc1	PfHsp40 rescue 26
O=C(c1cc(-c2ccccc2Cl)nc2ccc(Br)cc12)N1CCN(c2ccccn2)CC1	Y pestis TopoI 55
c1ccc(Nc2cccc(Nc3ccccc3)n2)cc1	PfHsp40 rescue 54.3
N#CC1=C(N)Oc2ccc3ccc(O)cc3c2C1c1ccsc1 (configuration not stated)	FadD28 FP inh 15 (no result: Rv3671c inh, Mtb bLac sens, UGM FP inh)
CC(C)(C)C(=O)C(Cc1ccccc1)n1cncn1 (configuration not stated)	none
Cc1nc2ccc(NC(=O)Cc3ccc(Br)cc3)cc2s1	none
OC[C@@H]1CN(Cc2ccc(F)cc2)C[C@H](n2cnc3c(N4CCOCC4)ncnc32)O1	none (no result: Rv3671c inh, Mtb bLac sens, UGM FP inh, PfHsp40 rescue)
CC1(C(=O)NS(=O)(=O)c2ccc(F)cc2F)CCN1C(=O)C1(c2ccc(Cl)cc2)CC1 (configuration not stated)	none (no result: Rv3671c inh, Mtb bLac sens, UGM FP inh, PfHsp40 rescue)
CCOC(=O)/C=C/C(=O)Nc1ccc(S(=O)(=O)Nc2cc(OC)nc(OC)n2)cc1	none (no result: Rv3671c inh, Mtb bLac sens, UGM FP inh, PfHsp40 rescue)
NC(=O)CC(NC(=O)c1ccccc1)c1ccc(N2CCN(c3ccccc3)CC2)c([N+](=O)[O-])c1 (configuration not stated)	none
O=C(O)CSc1nnc(-c2ccccc2O)n1Cc1ccccc1	none
O=C(NC(=S)Nn1cnnc1)c1ccccc1Cl	UGM FP inh 13.2
Cc1ccc(S(=O)(=O)c2ccc([N+](=O)[O-])o2)cc1	PfHsp40 rescue 265 (no result: Rv3671c inh, Mtb bLac sens, UGM FP inh)
O=C(NCc1ccccn1)C(=O)NCC1OCCN1S(=O)(=O)c1ccc(F)cc1 (configuration not stated)	PfHsp40 rescue 33
CC1CCC2(CC1)NC(=O)N(CC(=O)Nc1ccc(N3CCCCC3)cc1)C2=O (configuration not stated)	none (no result: Rv3671c inh, Mtb bLac sens, UGM FP inh, PfHsp40 rescue)
CC1(Cc2ccc(Cl)cc2)C(=O)Nc2c(Cl)cccc21 (configuration not stated)	none (no result: Rv3671c inh, Mtb bLac sens, UGM FP inh, PfHsp40 rescue)
CCCc1cc(-c2n[nH]c(=S)n2-c2cccc(C)c2)cs1	PfHsp40 rescue 68
O=S(=O)(c1ccc2c(c1)OCCO2)N1CCN(c2cccc(Cl)c2)CC1	none
O=C(O)CCCN1C(=O)/C(=C\c2ccco2)SC1=S	none (no result: Rv3671c inh, Mtb bLac sens, UGM FP inh)
O=C(C1CCCCC1)N1C[C@H](O)[C@@H](n2cc(-c3ccc(F)cc3)nn2)C[C@@H]1c1ccccc1	none (no result: Rv3671c inh, Mtb bLac sens, UGM FP inh, PfHsp40 rescue)
CN(c1ccccc1)S(=O)(=O)c1ccc(NC(=O)CC(=O)c2ccccc2)cc1	FadD28 FP inh 24.8 (no result: Rv3671c inh, Mtb bLac sens, UGM FP inh)
CCOC(=O)CNc1ccc2c(c1)OCO2	UGM FP inh 12
NS(=O)(=O)c1ccc(CCNC(=O)CSc2nc3c(sc(=S)n3-c3ccccc3)c(=O)[nH]2)cc1	none (no result: Rv3671c inh, Mtb bLac sens, UGM FP inh, PfHsp40 rescue)
COc1ccc(/C=C/C(=O)OCC(=O)N2c3ccccc3CC2C)cc1 (configuration not stated)	none (no result: Rv3671c inh, Mtb bLac sens, UGM FP inh, PfHsp40 rescue)
CCN(CC)S(=O)(=O)c1ccc(N2CCOCC2)c(NC(=O)C(=O)c2c(-c3ccccc3)cc3ccccn23)c1	PfHsp40 rescue 130
CN=c1scc(-c2ccco2)n1/N=C/c1ccc(O)c(O)c1	FadD28 FP inh 11 (no result: Rv3671c inh, Mtb bLac sens, UGM FP inh)
CCc1nc2ccc(C(=O)N(C)Cc3ccco3)cn2c1N(C)Cc1ccc(OC)cc1	none (no result: Rv3671c inh, Mtb bLac sens, UGM FP inh, PfHsp40 rescue)
CCCOc1ccc(/C(O)=C2/C(=O)C(=O)N(c3ccccn3)C2c2ccc(OC)cc2)cc1C (configuration not stated)	Y pestis TopoI 56
O=C(CSc1nnc(-c2ccccc2)n1Cc1ccccc1)NNC(=O)c1ccccc1O	PfHsp40 rescue 166
O=C1c2ccccc2NC(c2ccc([N+](=O)[O-])cc2)N1O (configuration not stated)	PfHsp40 rescue 36.9
